According to PubChem BioAssay (NCATS):
Inconclusive results are not listed. Activity calls are given as the source filed them. Calls come from the whole dose curve; as a rule, active = well fitted curve in the direction sought with a large enough effect; inconclusive = small, poorly fitted or top-dose-only effect, or another doubt; inactive = no such curve, though single readings can be large; an effect the other way counts as inactive or inconclusive.

Legend:
[1] = tested on: Zika virus NS2B-NS3 protease (linked construct); assay: Primary screen NINDS Rhodamine qHTS for Zika virus inhibitors (AID 1347160); note: nearly all actives have a fitted effect of over 55% in size; note: potency is the fitted concentration of half-maximal effect
Procedure, shortened: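 Single-chain NS2B-NS3 protease, 25 nM, pH 8.0; compounds preincubated 15 min. Activity: Rhodamine110 release from 1.5 microM substrate over 15 min, room temperature, data fitted to 4-parameter Hill.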

[2] = HPAF-II Cancer Cell Toxicity qHTS against the NCATS CANVASS Library (AID 1347346); note: nearly all actives have a fitted effect of over 55% in size; note: potency is the fitted concentration of half-maximal effect
Procedure, shortened: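 First, HPAF-II cells are plated (1000 cells/well) and held 4 h at 37 degrees C. Next, compounds are pin-transferred as an 11-point series. After 72 h, CellTiter-Glo is added and luminescence measured.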

[3] = U-118MG Cancer Cell Toxicity qHTS against the NCATS CANVASS Library (AID 1347351); note: potency is the fitted concentration of half-maximal effect
Procedure, shortened: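 Following a 4 h pre-incubation of 1000 seeded cells, compounds were pinned in an 11-pnt dilution series and left for 72 h; viability then came from CellTiter-Glo.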

[4] = COV-362 Cancer Cell Toxicity qHTS against the NCATS CANVASS Library (AID 1347352); note: potency is the fitted concentration of half-maximal effect
Procedure, shortened: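 First, 1000 cells go into each well and rest for 4 hours. Next, an 11-point dilution range is pinned in. Plates then incubate 72 hours before CellTiter-Glo addition and luminescence reading.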

[5] = HPAF-II 24hr Apoptosis Induction qHTS against the NCATS CANVASS Library (AID 1347356)
Procedure, shortened: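 Cells seeded at 500 per well, then compounds pin-transferred in an 11-point concentration series. After 24 hours at 37 degrees C, Caspase-Glo 3/7 was added and luminescence measured following 15 min at room temperature.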

[6] = HEK293 18hr Apoptosis Induction qHTS against the NCATS CANVASS Library (AID 1347357)
Procedure, shortened: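 HEK293 cells (500/well, DMEM + 10% FBS) treated with an 11-point series for 18 h at 37 degrees C. Caspase-3/7 activity read by Caspase-Glo luminescence after 15 min at room temperature.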

[7] = HEK293 24hr Apoptosis Induction qHTS against the NCATS CANVASS Library (AID 1347359)
Procedure, shortened: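 HEK293 cells, 500 per well, exposed to an 11-point compound series for 24 hours at 37 degrees C. Caspase 3/7 activity read by Caspase-Glo luminescence (DEVD substrate) after 15 min at room temperature.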

[8] = HEK293 12hr Apoptosis Induction qHTS against the NCATS CANVASS Library (AID 1347361)
Procedure, shortened: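 HEK293 cells (500/well) were exposed to an 11-point qHTS concentration series for 12 hours at 37 degrees C. Caspase-3/7 activity was then read by DEVD-substrate luciferase luminescence after 15 min at room temperature.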

[9] = target: Luciferin 4-monooxygenase (Photinus pyralis) (UniProt P08659); assay: Firefly luciferase counterscreen qHTS: Assay Interference Panel against the NCATS CANVASS Library (AID 1347363); note: potency is the fitted concentration of half-maximal effect
Procedure, shortened: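 Purified P. pyralis luciferase (0.04 ug/mL, 4x reagent) added to Tris-acetate buffer with 0.013 mM D-luciferin, 0.013 mM ATP and 13.3 mM Mg-acetate; compounds preincubated 15 min, then luminescence read after 5 min, RT.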

[10] = KB-3-1 Cancer Cell Toxicity qHTS against the NCATS CANVASS Library (AID 1347366); note: nearly all actives have a fitted effect of over 75% in size; note: potency is the fitted concentration of half-maximal effect
Procedure, shortened: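 KB-3-1 cells (500/well) in DMEM with 10% FBS were exposed to compounds for 72 h at 37C. Viability was read by CellTiter-Glo luminescence.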

[11] = qHTS for ATAD5 Agonist screened against the NCATS CANVASS Library (AID 1347367);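 note: luciferase reporter driven by ATAD5 which rises upon DNA damage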; note: potency is the fitted concentration of half-maximal effect
Procedure, shortened: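 Luciferase reporter under ATAD5 control, stably integrated in HEK293T cells (2000/well). Compounds (11 points) incubated 16 h at 37C; viability read first by CellTiter-Fluor, then luminescence reporting ATAD5 activation. MMS positive control.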

[12] = MCF7 Cancer Cell Toxicity qHTS against the NCATS CANVASS Library (AID 1347369); note: potency is the fitted concentration of half-maximal effect
Procedure, shortened: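 MCF7 cells (500/well) were exposed 72 h at 37 °C to compounds in an 11-point series. Viability was read as ATP content by CellTiterGlo luminescence.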

[13] = J3T Cancer Cell Toxicity qHTS against the NCATS CANVASS Library (AID 1347371); note: potency is the fitted concentration of half-maximal effect
Procedure, shortened: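 Luminescence from CellTiterGlo, reporting cellular ATP, serves as the viability measure after 72 hr compound treatment of J3T canine glioma cells seeded at 500 cells/well.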

[14] = target: Nuclear receptor subfamily 1 group I member 3 (Homo sapiens) (UniProt Q14994); assay: qHTS for Constitutive Androstane Receptor (CAR) Agonist screened against the NCATS CANVASS Library (AID 1347373);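 note: every well also contained 1.5 µM PK11195 alongside the test compound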
Procedure, shortened: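 Cells were plated and allowed to attach for 4hr, then dosed with compound in an 11-point series alongside 1.5uM PK11195. After 24hr at 37C, viability was measured fluorometrically and CAR-driven CYP2B6 reporter luminescence was recorded.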

[15] = qHTS for Inflammasome Signaling Inhibitors: IL-1-beta AlphaLISA screen against the NCATS CANVASS Library (AID 1347379);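 note: human THP-1 cells primed with LPS then triggered with ATP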;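 for Potency: secreted IL-1B measured as AlphaLISA emission at 615 nm; potency is the fitted concentration of half-maximal effect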
Procedure, shortened: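 Secreted IL-1B from human THP-1 cells quantified by AlphaLISA 16 hr after compound addition (final up to 57.5 uM). A 1 hr compound pretreatment preceded inflammasome activation with 250 ng/mL LPS plus 1.25 mM ATP (final).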

[16] = Inflammasome Signaling qHTS Counterscreen: IL-1-beta AlphaLISA counterscreen against the NCATS CANVASS Library (AID 1347381);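 note: cell-free check with purified IL-1β in medium and no THP-1 cells; series mostly up to about 57 µM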
Procedure, shortened: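 Purified IL-1-beta (4 pg/well) + compound, 11-pt conc. series; acceptor beads 6 ug/mL + biotin-Ab 0.6 nM final, 1 h RT; SA-donor 24 ug/ml final, 30 min dark RT; read ex 680/em 615.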

[17] = Vero-766 cells viability qHTS against the NCATS CANVASS Library: Counterscreen for Zika virus inhibition assay (AID 1347394); note: nearly all actives have a fitted effect of over 60% in size; note: potency is the fitted concentration of half-maximal effect
Procedure, shortened: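 Vero 766 cells (1000/well), without Zika virus, were exposed to compounds for 72 h at 37C. Viability was measured by CellTiter Glo luminescence. Media-only wells served as 100% inhibition.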

[18] = Viability qHTS for inhibitors of the SERCaMP assay screened against the NCATS CANVASS Library (AID 1347400); note: nearly all actives have a fitted effect of over 70% in size; note: potency is the fitted concentration of half-maximal effect
Procedure, shortened: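 Seed SH-SY5Y-GLuc SERCaMP MJH297 cells at 1000 per well, incubate 4 h, add compounds across an 11-point range, incubate 48 h at 37C, then add CellTiter-Glo and read luminescence.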

[19] = qHTS for ATAD5 Antagonist screened against the NCATS CANVASS Library (AID 1347370); note: nearly all actives have a fitted effect of over 65% in size; note: potency is the fitted concentration of half-maximal effect
Procedure, shortened: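 Compounds (11-point) co-dosed with 10 µM 5-FUrd for 16 h at 37 °C onto HEK293T-ATAD5 luciferase reporter cells. Viability measured by CellTiter-Fluor fluorescence, then ATAD5 reporter signal by luminescence.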

[20] = 10-beta competent E. coli microbial cell viability qHTS against the NCATS CANVASS Library (AID 1347376); note: series mostly up to about 46 µM
Procedure, shortened: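 Bacterial suspension diluted to 0.2 OD was dosed with compounds, 11-point series, then held overnight at 37C. BacTiter-Glo reagent was added, and after 20 min at room temperature ATP-dependent luminescence was measured.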

Measured: Potency

Sequence of Luciferin 4-monooxygenase (Photinus pyralis) (P08659 whole entry, looked up): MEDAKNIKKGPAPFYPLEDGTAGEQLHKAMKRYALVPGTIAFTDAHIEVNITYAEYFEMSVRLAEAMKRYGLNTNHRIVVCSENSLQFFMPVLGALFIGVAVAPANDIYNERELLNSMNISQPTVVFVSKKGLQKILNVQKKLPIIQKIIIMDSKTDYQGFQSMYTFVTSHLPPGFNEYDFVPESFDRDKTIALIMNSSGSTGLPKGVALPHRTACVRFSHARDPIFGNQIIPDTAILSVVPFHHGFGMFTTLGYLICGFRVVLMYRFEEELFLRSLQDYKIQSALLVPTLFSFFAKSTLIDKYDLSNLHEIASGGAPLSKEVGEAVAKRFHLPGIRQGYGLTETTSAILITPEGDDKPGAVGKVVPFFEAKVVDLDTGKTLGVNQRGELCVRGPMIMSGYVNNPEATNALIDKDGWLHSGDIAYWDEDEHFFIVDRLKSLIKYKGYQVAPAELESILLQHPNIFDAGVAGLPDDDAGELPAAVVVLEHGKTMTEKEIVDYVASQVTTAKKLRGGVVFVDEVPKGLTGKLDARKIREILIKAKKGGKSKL
Sequence of Nuclear receptor subfamily 1 group I member 3 (Homo sapiens) (Q14994 whole entry, looked up): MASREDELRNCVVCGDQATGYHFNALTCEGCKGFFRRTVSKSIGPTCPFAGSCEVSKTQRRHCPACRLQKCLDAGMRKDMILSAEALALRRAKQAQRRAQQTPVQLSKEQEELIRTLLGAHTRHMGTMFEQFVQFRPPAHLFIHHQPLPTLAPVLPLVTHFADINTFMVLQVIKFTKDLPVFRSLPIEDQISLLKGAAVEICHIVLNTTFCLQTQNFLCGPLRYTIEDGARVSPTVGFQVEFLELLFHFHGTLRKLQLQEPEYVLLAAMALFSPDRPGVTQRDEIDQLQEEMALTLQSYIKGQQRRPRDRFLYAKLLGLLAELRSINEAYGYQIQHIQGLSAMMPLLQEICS

CCCCCCC[C@@H](C/C=C/CCC(=O)NCCc1c[nH]c2ccccc12)OC
active: [1] 49.3 µM | [17] 23.4 µM
not listed: [19] | [20]
inactive: all other assays above

COc1ccc(CCCc2cc(O)c(OC)c(O)c2)c(O)c1O
active: [1] 11 µM | [19] 11.7 µM
not listed: [10]
inactive: all other assays above

O=C1C[C@@H](c2ccc(O)c(-c3c(O)cc(O)c4c3O[C@H](c3ccc(O)cc3)CC4=O)c2)Oc2cc(O)cc(O)c21
active: [1] 4.84 µM
inactive: all other assays above

C=C(NC(=O)c1csc(-c2nc3c(cc2O)-c2nc(cs2)C(=O)NC(C(C)O)C(=O)N/C(=C(\C)O)c2nc(cs2)C(=O)NC2c4nc(cs4)C(=O)NC(COC(=O)c4c5c6c(cccc6n4O)COC(=O)[C@@H](OC4C[C@](C)(O)[C@H](N(C)C)[C@H](C)O4)C2OC5)c2nc-3cs2)n1)C(N)=O (stereo not given in full)
active: [1] 4.4 µM
inactive: all other assays above

CCCCCC[C@H](CCCCC[C@@H](O)C(N)=O)OC(=O)[C@@H]1CC=CN1C(=O)c1ccccc1O
active: [1] 62.1 µM
inactive: all other assays above

CC(=O)NC[C@@H]1O[C@H](CC/C=C(C)/C(C)=C/C=O)[C@H](C)C[C@H]1O
active: [1] 49.3 µM
not listed: [18]
inactive: all other assays above

CO[C@@H]1C[C@@H](C[C@H]2CC[C@H](C)[C@H]([C@@H](C)C(=O)O)O2)O[C@]2(O[C@](C)([C@H]3CC[C@@](C)([C@@H]4O[C@@H]([C@H]5O[C@](C)(O)[C@H](C)C[C@@H]5C)C[C@@H]4C)O3)C[C@H]2C)[C@@H]1C
inactive: [5] | [6] | [7] | [8] | [9] | [11] | [14] | [20] | [16]
active: [1] 11 µM | [2] 9.43 µM | [3] 5.3 µM | [4] 4.72 µM | [10] 14.8 µM | [12] 14.7 µM | [19] 14.8 µM | [13] 0.118 µM | [15] 5.44 µM | [17] 4.67 µM | [18] 10.7 µM

C=CC(C)(C)C(=O)[C@@H](C)[C@@H]1CC[C@](C)(C=C)O1
inactive: all assays above

C[C@@H](O)[C@H]1OC(=O)C=C2[C@]3(C)[C@H]4[C@H](OC(=O)[C@@]4(C)[C@@H](O)[C@H]4O[C@H]43)[C@H]3O[C@@]231
active: [2] 3.35 µM | [4] 1.88 µM | [10] 1.48 µM | [11] 0.524 µM | [13] 3.32 µM | [15] 12.2 µM | [17] 9.33 µM | [18] 7.6 µM
not listed: [3] | [12]
inactive: all other assays above

COc1c(O)cc2oc(-c3ccccc3)cc(=O)c2c1O
active: [1] 44 µM | [9] 0.544 µM
not listed: [10] | [11] | [14] | [17]
inactive: all other assays above

CC1=CC[C@@]2(C[C@@H]1O)[C@@H](C(=O)O)CC[C@H]2C(C)C
inactive: all assays above
